Most compounds without a hit are left out; they make up all but 2.4% or so of the library.
Pol eta inh-1 – inhibitors of human DNA polymerase eta | recombinant Pol eta, fluorescent DNA replication assay | Potency, µM (doses to about 114 µM), for the others: at the highest dose activity change, negative = inhibition, usual class: inhibitors | 390,000 tested, 1.2% active | AID 588591; further: on the % scale 0 is the no-effect control and ±100 the full control effect
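Fluorescent replication assay: 50 nM final substrate added after a 15 min room-temperature compound preincubation with 10 nM enzyme. Signal taken at 0 min and again at 10 min.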
WRN inhibitor – blocks human WRN helicase. 360,000 tested, 0.46% active. WRN helicase unwinding, fluorescent forked duplex, kinetic. Potency, µM (doses to about 114 µM), for the others: top-dose activity change, negative = inhibition, hits mostly inhibitors. Q14191. AID 651768; further: on the % scale 0 is the no-effect control and ±100 the full control effect; nearly all actives have a fitted effect of over 55% in size
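Primary qHTS, 1536-well format. 20 nM WRN + compound, 15 min RT; start with 100 nM forked fluorophore/quencher duplex, 2 mM ATP (final); kinetic read ex 525/em 598 nm.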
POLI inh – DNA polymerase iota (human) inhibition | Q9UNA4 | Pol iota fluorescent replication assay, 10 min | Potency, µM (doses to about 115 µM), inactives show top-dose activity, negative = inhibition, actives largely listed as inhibitors | 390,000 tested, 1% active | AID 588590
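Fluorescent replication assay read twice, at 0 min and 10 min after adding 50 nM (final) substrate. Enzyme (10 nM) and compounds were first incubated 15 min at room temperature; enzyme-free buffer wells were negative controls.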
POLB inh – blocks human DNA polymerase beta activity | P06746 | Pol beta primer extension/strand displacement, fluorescence kinetic | Potency, µM (titrated, usually from 114 µM), for the others: at the highest dose activity change, negative = inhibition, hits mostly inhibitors | 340,000 tested, 1.3% active | AID 485314; further: on the % scale 0 is the no-effect control and ±100 the full control effect
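Reaction started by 50 nM substrate onto compound-treated Pol beta (10 nM, 15 min preincubation, room temperature); plates read at 0 min and 10 min. Normalized concentration-effect data fitted by four-parameter Hill equation.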
Pol kappa inh-1 – blocks human DNA polymerase kappa activity | Potency, µM (titrated, usually from 107 µM), inactives show top-dose activity, negative = inhibition, usual class: inhibitors | AID 588579 | purified Pol kappa, fluorescent DNA synthesis assay, 10 min | 400,000 tested, 0.53% active | Q9UBT6; further: on the % scale 0 is the no-effect control and ±100 the full control effect
Target sequence (Q9UBT6 whole entry, looked up): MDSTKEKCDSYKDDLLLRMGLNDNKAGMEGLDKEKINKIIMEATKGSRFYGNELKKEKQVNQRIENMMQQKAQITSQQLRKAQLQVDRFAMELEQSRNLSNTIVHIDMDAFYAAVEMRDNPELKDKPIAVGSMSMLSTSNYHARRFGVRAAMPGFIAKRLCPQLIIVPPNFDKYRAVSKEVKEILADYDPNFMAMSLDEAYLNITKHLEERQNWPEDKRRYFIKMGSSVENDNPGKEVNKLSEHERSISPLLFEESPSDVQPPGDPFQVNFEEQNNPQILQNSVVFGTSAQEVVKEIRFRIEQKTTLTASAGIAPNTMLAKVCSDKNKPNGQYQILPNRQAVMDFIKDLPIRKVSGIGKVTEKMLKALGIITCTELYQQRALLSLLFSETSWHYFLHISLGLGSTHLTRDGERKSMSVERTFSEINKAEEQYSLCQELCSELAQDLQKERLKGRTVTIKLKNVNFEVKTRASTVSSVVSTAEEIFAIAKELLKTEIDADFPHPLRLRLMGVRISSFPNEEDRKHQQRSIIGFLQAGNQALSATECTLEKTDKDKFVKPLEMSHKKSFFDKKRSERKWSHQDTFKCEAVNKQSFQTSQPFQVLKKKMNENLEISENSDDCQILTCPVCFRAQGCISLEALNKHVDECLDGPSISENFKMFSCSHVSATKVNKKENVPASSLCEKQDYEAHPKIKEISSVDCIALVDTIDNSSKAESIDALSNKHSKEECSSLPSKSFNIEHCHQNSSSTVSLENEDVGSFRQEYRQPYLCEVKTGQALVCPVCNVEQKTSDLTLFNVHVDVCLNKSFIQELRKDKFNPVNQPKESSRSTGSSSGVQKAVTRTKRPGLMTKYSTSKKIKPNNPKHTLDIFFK
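10 nM Pol kappa was preincubated with compounds for 15 min at room temperature. Reaction started with 50 nM (final) substrate. Fluorescence read kinetically at 0 and 10 min.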
FEN1 inh – inhibitors of human flap endonuclease 1; Recombinant FEN1 flap cleavage, fluorescence, 15 min; Potency, µM (series often up to 114 µM), inactives show at the top dose activity change, negative = inhibition, most hits filed as inhibitors; 390,000 tested, 0.35% active; AID 588795; further: on the % scale 0 is the no-effect control and ±100 the full control effect; nearly all actives have a fitted effect of over 65% in size
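Quantitative HTS format: each compound was titrated, incubated with 10 nM nuclease for 15 min at room temperature, then challenged with flap substrate at 50 nM final. Signal change over 15 min gave concentration–effect curves.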
Pol kappa inh-2 – confirmation of human DNA polymerase kappa inhibitors | shares compounds with Pol eta inh-1 | purified Pol-kappa, fluorescent strand-displacement substrate | Potency, µM, usual class: inhibitors | 920 tested, 76% active | AID 720501
Pol eta inh-2 – confirmation of human DNA polymerase eta inhibitors. shares compounds with Pol eta inh-1. Pol eta primer extension, TAMRA/BHQ fluorescence, 10 min. Potency, µM, most hits filed as inhibitors. 2,600 tested, 64% active
Numbers without * were called inactive; u = inconclusive; x = no result given; ! = not confirmed by another sample; [ ] = remark or other dose. The call rests on the fitted dose curve; in most records, active means well fitted curve in the direction sought with a large enough effect; inconclusive means small, poorly fitted or top-dose-only effect, or another doubt; inactive means no such curve, though single readings can be large; an effect the other way counts as inactive or inconclusive. Potency means the concentration at half of the fitted maximal effect.

SMILES | Pol eta inh-1 | WRN inhibitor | POLI inh | POLB inh | Pol kappa inh-1 | FEN1 inh | Pol eta inh-2 | others
O=S(=O)(Nc1ccc(O)c(Sc2nc3ccccc3s2)c1)c1cc(Cl)ccc1Cl | 79.4µM* | x | u | u | u | u | u
CCc1nnc(NC(=O)[C@@H]2CCCN2C(=O)c2cccs2)s1 | x | x | u | x | 1.1% | 6.3% | x
CSc1nc(-c2ccco2)nn1C(=O)c1cccs1 | -9.9% | 11.4% | u | -23.6% | -14.3% | 0.7% | x
Cc1ccc(NC(=O)c2cc3c([nH]c2=O)CC(c2ccccc2)CC3=O)cc1 (stereo not drawn) | x | x | 14.8% | x | -2.5% | -12.7% | x
COc1cc(Cl)c(C)cc1NC(=O)c1ccc2c(SCC(=O)O)c3c(nc2c1)CCCC3 | 50.1µM*! | -33.3% | 121.2% | 20µM*! | -11.9% | -5.2% | u | Pol kappa inh-2=75.2*
CC(C)[C@H](NC(=O)C1CCC(CNC(=O)[C@@H]2CCCN2C(=O)OC(C)(C)C)CC1)C(=O)O (stereo partly drawn) | -23.2% | -0.3% | -4.2% | -1.2% | 4.1% | 3.8% | x
CCOc1ccccc1CNCCSc1nnnn1C | -10.9% | x | -5.8% | 1.3% | -4.0% | 10.6% | x
O=C(O)c1cccc(N2CCCC2)c1 | u | -9.1%[57.1 µM] | u | 2.2% | -14.3% | 6.2% | 75.7*
Cc1cc(C)cc(NC(=O)CSc2ncc(S(=O)(=O)c3ccccc3)c(=O)[nH]2)c1 | x | x | x | 6.3% | x | x | x
O=C(CSc1nc2ccc(S(=O)(=O)N3CCOCC3)cc2[nH]1)N1CCOCC1 | 10.1% | -17.9% | -13.1% | 3.9% | -9.9% | 4.0% | u | Pol kappa inh-2=29.9*
CN(C)c1ccc(/C=C/c2ccnc3c(N)cccc23)cc1 | x | x | 25.5% | x | -1.6% | 3.0% | x
Cc1ccc(S(=O)(=O)SC/C=C/CSS(=O)(=O)c2ccc(C)cc2)cc1 | -1.6% | u | 5.6% | x | -2.8% | -10.7% | x
COc1ccc(NC(=O)N/C=C/c2ccco2)cc1 | 44.7µM* | -7.0%[11.6 µM] | u | 25.1µM* | u | -25.2% | u
CN(C)c1ccc(/C=N\Nc2ccc([N+](=O)[O-])cc2[N+](=O)[O-])cc1Br | x | x | 15.0% | x | 2.3% | -3.4% | x
Cc1nnc(SCC(=O)NC(=O)NCc2ccco2)s1 | -0.7% | -8.9% | -4.4% | -12.1% | -7.5% | -4.8% | x
CCCCCCCCCCCCCCCCSCC(COC)COP(=O)([O-])OCC[N+](C)(C)C (stereo not drawn) | x | x | x | x | 1.6%[60.1 µM] | x | x
COc1ccc(N=C2NC(=O)/C(=C/c3ccco3)S2)cc1 | -13.4% | -8.2% | u | u | -20.2% | -5.5% | x
Cc1ccc2cc(/C=N/NC(=O)c3ccccc3O)c(Cl)nc2c1 | 15.8µM* | 50.1µM* | 6.8% | 2.7%[57.1 µM] | -9.4% | -15.6% | u
COc1cc(/C=C(/C#N)C(=O)Nc2ccccc2)c(Br)cc1OCc1ccc(C(=O)O)cc1 | 79.4µM* | u | u | -13.6% | -16.0% | -19.5% | u
O=C(O)Cc1ccc(NC(=O)c2ccc(NC(=O)c3ccco3)cc2)cc1 | 25.1µM* | -5.8%[11.6 µM] | 44.7µM* | u | u | 6.2% | 42.6*
COc1cc(OC)c(NC(=O)CN(C)S(=O)(=O)c2ccc3[nH]c(=O)oc3c2)cc1Cl | 22.4µM* | -6.6% | -5.4% | u | u | -22.8% | u | Pol kappa inh-2=42.3*
O=C(COC(=O)C1CC1)Nc1ncc(Cl)cc1Cl | 28.2µM* | u | u | x | -38.2% | -7.8% | 47.8*
CC1=NN(c2ccc(C)cc2)C(=O)/C1=C/c1ccc(-c2cc([N+](=O)[O-])ccc2O)o1 | 20µM* | u | 20µM* | 7.08µM* | 79.4µM* | -18.5% | u | Pol kappa inh-2=16.8*
O=C(NCCC1=CCCCC1)C(=O)NCc1ccccc1 | -10.2% | 6.3% | 16.3% | 1.2% | 4.0% | -1.0% | x
CCCCNC(=O)c1ccc2nc(-c3ccco3)c(-c3ccco3)nc2c1 | 14.1µM* | 79.4µM* | u | 20µM* | 8.91µM* | 39.8µM* | u | Pol kappa inh-2=21.2*
SMILES | Pol eta inh-1 | WRN inhibitor | POLI inh | POLB inh | Pol kappa inh-1 | FEN1 inh | Pol eta inh-2 | others
CC(C)c1ccc(OCc2ccc(C(=O)O)o2)cc1 | 22.4µM* | -9.0% | u | 10µM* | -15.3% | -6.6% | u | Pol kappa inh-2=42.3*
COc1cc(/C=C2\C(=N)N3N=C(S(C)(=O)=O)SC3=NC2=O)ccc1OCCOc1ccc(C)cc1 | u | -33.3%[11.6 µM] | u | -28.7% | 3.4%[60.1 µM] | 11.9% | u | Pol kappa inh-2=26.7*
CN(C)c1ccc(/C=C2/SC(=O)N(CCN=C3NS(=O)(=O)c4ccccc43)C2=O)cc1 | u | -27.9%[57.1 µM] | 1.7% | -0.8%[57.1 µM] | -13.0% | 0.8% | x
CC1C/C(=C/c2ccncc2)C(=O)/C(=C/c2ccncc2)C1 (stereo not drawn) | 31.6µM* | u | u | 2.9% | 3.4% | -22.6% | 75.7*
O=c1nc2s/c(=C\c3ccc(-c4ccccc4[N+](=O)[O-])o3)c(=O)n2nc1-c1ccccc1 | u | 14.1µM* | 7.2% | 5.01µM* | -3.1% | -3.1% | 75.7*
CCOc1ccccc1C(=O)NCC(=O)NNC(=O)c1cccc(S(=O)(=O)Nc2ccc(OC)cc2)c1 | -15.4% | -7.5% | -10.8% | x | -6.3% | 0.4% | x
O=C(c1ccco1)N(CCC(c1ccccc1)c1ccco1)Cc1ccccc1 (stereo not drawn) | 22.4µM* | u | 28.2µM* | 25.1µM* | 79.4µM* | -12.1% | u | Pol kappa inh-2=67*
O=C(O)CCc1ccc(-c2cccs2)n1CCC(=O)O | 10µM* | -3.5%[57.1 µM] | u | 22.4µM* | u | -1.5% | u
Cc1ccc(C(=O)NCc2ccco2)cc1 | -15.3% | 0.0% | 63.5% | -1.5% | -14.8% | -0.9% | x
CCN(CCCCN1C(=O)c2ccccc2C1=O)c1ccc2c(c1)C(=O)N(C)C2=O | 50.1µM* | u | 15.8µM* | -19.7% | u | -22.6% | u
COc1cc(OC)c2ccc(=O)oc2c1C(CC(=O)N1CCCC1)c1ccc2c(c1)OCO2 (stereo not drawn) | u | -31.7% | 70.8µM* | 44.7µM* | 50.1µM* | -16.3% | u
CCC(C)C(NC(=O)OC(C)(C)C)C(=O)NC1COC2CC(n3ccc(=O)[nH]c3=O)OC12 (stereo not drawn) | x | x | u | x | 2.2% | -3.2% | x
COC(=O)c1ccc(Cl)cc1NC(=O)N1CC=C(c2c[nH]c3ccccc23)CC1 | -2.4% | x | -22.7% | 6.6% | 2.5% | -19.0% | x
CCOc1ccc(Cc2c(C)[nH]c3ccc(C(=O)O)cc3c2=S)cc1 | 50.1µM* | u | u | u | u | -1.0% | u

High-throughput results deposited in PubChem by National Center for Advancing Translational Sciences (NCATS).
